In PubChem BioAssay (NCATS):
Results filed as inconclusive are left out. Active and inactive are the calls of the source. Calls come from the whole dose curve; as a rule, active = well fitted curve in the direction sought with a large enough effect; inconclusive = small, poorly fitted or top-dose-only effect, or another doubt; inactive = no such curve, though single readings can be large; an effect the other way counts as inactive or inconclusive.

Target: Cytochrome P450 3A4 (Homo sapiens) (UniProt P08684)
Assay: qHTS Assay for Inhibitors and Substrates of Cytochrome P450 3A4 (AID 884); note: nearly all actives have a fitted effect of over 50% in size
Settings: recombinant CYP3A4, Luciferin-PPXE luminescence; series mostly up to 57.1 µM
How it was run: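 Luminescent readout of luciferin produced by CYP3A4 (20 nM) dealkylation of Luciferin-PPXE, 25 uM (its KM). NADPH-driven reaction ran 60 min at RT after 10 min compound preincubation; data scaled to 57 uM ketoconazole as 100% inhibition.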

Cytochrome P450 3A4 (Homo sapiens), sequence (P08684 whole entry, looked up): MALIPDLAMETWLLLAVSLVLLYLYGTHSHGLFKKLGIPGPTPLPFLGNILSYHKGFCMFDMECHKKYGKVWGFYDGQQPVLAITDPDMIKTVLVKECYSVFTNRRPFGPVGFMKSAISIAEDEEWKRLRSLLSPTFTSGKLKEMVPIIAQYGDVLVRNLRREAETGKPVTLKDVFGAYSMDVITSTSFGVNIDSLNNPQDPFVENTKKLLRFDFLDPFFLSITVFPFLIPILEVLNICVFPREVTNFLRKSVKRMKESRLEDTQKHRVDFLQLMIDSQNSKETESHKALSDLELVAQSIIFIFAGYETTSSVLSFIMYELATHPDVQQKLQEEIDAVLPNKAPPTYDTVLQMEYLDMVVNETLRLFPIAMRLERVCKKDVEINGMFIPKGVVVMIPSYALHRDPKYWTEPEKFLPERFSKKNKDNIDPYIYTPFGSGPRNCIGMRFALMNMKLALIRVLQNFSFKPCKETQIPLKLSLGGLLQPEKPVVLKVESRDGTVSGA

Potency, inactive:
OCCN1CC(O)C(O)C(O)C1CO (stereo unspecified)
CC(CCC(=O)O)C1CCC2C3C(=O)C[C@@H]4CC(=O)CC[C@@]4(C)C3CC(=O)[C@]12C (stereo partly specified)
COc1cccc(OC)c1C(=O)NC1C(=O)N2C1SC(C)(C)C2C(=O)O (stereo unspecified)
OCC1O[C@H](Oc2ccc(O)cc2)C(O)C(O)C1O (stereo partly specified)
CC1OC(OCC2OC(Oc3c(-c4ccc(OCCO)c(OCCO)c4)oc4cc(OCCO)cc(O)c4c3=O)C(O)C(O)C2O)[C@@H](O)C(O)C1O (stereo partly specified)

System: not listed separately
Assay: Confirmation and Secondary Assay for Modulators of Hemoglobin Beta Chain Splicing at IVS2 654 locus (AID 910);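 note: HeLa cells stably carrying EGFP split by mutant beta-globin IVS2-654 intron; per-well total GFP intensity by laser scanning cytometry after 2-day treatment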
Settings: HeLa EGFP-654 splicing reporter, GFP fluorescence, 48 h; series mostly up to 46.1 µM
How it was run: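 Readout: per-well total peak green fluorescence (488 nm ex, 500–520 nm em) from objects 5–250 µm, reflecting correct splicing of an EGFP-654 reporter. Compounds were applied for 2 days at 37 °C to overnight-plated HeLa EGFP-654 cells; controls were DMSO and 500 nM IVS2-654 PNA.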

Potency, inactive:
NC(=O)c1ncn(C2OC(CO)C(O)C2O)c1N (stereo unspecified)
OCCN1CC(O)C(O)C(O)C1CO (stereo unspecified)
CC(CCC(=O)O)C1CCC2C3C(=O)C[C@@H]4CC(=O)CC[C@@]4(C)C3CC(=O)[C@]12C (stereo partly specified)
COc1cccc(OC)c1C(=O)NC1C(=O)N2C1SC(C)(C)C2C(=O)O (stereo unspecified)
OCC1O[C@H](Oc2ccc(O)cc2)C(O)C(O)C1O (stereo partly specified)
CC1OC(OCC2OC(Oc3c(-c4ccc(OCCO)c(OCCO)c4)oc4cc(OCCO)cc(O)c4c3=O)C(O)C(O)C2O)[C@@H](O)C(O)C1O (stereo partly specified)
